Hit rate of the full screen: of about 310,000 compounds, about 14,000 (4.5%) showed an effect of 50% or more. Effects have a minus sign here. The sample as a whole holds a higher share of strong results than the screen did.
These compounds were tested against human ether-à-go-go-related gene (hERG) potassium channel (human, UniProt Q12809) (assay: primary screen, population patch clamp on CHO cells stably expressing hERG; higher = less effect of the substance).
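Also: peak tail current of the secondary pulse compared with the same well before compound.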

human ether-à-go-go-related gene (hERG) potassium channel, sequence (Q12809 whole entry, looked up): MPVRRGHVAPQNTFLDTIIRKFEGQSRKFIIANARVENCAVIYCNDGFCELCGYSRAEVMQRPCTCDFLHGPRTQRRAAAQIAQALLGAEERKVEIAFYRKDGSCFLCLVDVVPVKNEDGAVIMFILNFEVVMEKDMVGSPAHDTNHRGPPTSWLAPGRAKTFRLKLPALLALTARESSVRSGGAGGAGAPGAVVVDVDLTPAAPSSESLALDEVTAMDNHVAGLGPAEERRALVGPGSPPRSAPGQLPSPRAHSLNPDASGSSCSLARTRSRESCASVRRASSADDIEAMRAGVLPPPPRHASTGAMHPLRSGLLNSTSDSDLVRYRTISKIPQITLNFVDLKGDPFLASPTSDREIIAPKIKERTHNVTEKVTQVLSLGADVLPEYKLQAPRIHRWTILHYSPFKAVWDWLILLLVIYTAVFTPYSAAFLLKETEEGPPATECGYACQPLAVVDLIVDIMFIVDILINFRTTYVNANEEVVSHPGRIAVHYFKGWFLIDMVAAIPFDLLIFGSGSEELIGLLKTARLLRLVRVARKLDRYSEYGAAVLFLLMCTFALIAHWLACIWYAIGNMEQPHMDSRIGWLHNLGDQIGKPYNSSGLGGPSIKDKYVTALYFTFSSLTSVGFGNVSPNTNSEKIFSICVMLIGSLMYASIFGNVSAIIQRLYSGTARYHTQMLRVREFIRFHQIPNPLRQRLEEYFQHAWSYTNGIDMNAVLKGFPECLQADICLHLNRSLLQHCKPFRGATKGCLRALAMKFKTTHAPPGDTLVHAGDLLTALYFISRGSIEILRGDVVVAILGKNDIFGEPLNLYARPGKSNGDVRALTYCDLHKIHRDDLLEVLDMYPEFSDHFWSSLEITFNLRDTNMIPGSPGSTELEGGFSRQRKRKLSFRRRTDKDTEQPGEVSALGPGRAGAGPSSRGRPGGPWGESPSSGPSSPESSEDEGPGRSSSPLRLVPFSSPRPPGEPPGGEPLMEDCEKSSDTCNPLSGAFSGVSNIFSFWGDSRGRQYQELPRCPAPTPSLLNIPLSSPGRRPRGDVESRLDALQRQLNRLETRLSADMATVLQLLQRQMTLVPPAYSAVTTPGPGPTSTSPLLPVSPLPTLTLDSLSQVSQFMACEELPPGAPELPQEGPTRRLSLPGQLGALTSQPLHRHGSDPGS

Row | SMILES | hERG current change (%, negative = inhibition) at 10uM
1 | COC(=O)c1ccc(NC(=O)COc2cccc(-n3cnnn3)c2)cc1 | 6.77%
2 | CC(C)(C)C(=O)N1CCN(c2ncnc3scc(-c4ccccc4)c23)CC1 | -30%
3 | CCC1CCCCN1CCCNC(=O)Cn1ncn2nc(-c3ccc(OC)cc3)cc2c1=O (stereo not drawn) | -42.1%
4 | COC(=O)[C@H](CC(C)C)NC(=O)N1CCC(C)CC1 | 16.7%
5 | Cc1ccc(OCC(=O)N2CCN(Cc3ccc([N+](=O)[O-])cc3)CC2)cc1.O=C(O)C(=O)O | -81.2%
6 | O=C(O)c1ccccc1C(=O)NCCCCCCNC(=O)c1ccccc1C(=O)O | 7.63%
7 | CCCc1nc2oc3c(OCC)ncnc3c2c2c1COC(C)(C)C2 | -13.2%
8 | CSc1ccccc1C(=O)N1CCCC(CNC(=O)c2ccc(F)cc2)C1 (stereo not drawn) | 15.3%
9 | Cc1ccc(C(c2nnnn2CC2CCCO2)N2CCN(Cc3ccccc3)CC2)cc1 (stereo not drawn) | -74.9%
10 | O=C1CN=C(c2ccccc2)c2cc(Br)ccc2N1Cc1cc(=O)n2ccccc2n1 | -51.7%
11 | Cc1oc(-c2ccccc2Cl)nc1CSCC(=O)N1CCCC1 | -19.9%
12 | OCCNc1nc(N2CCCC2)nc(N2CCCC2)n1 | -2.85%
13 | Cc1ccccc1CN1CCNCC1.Cl | 14%
14 | C/C(=N\N1CCN(C2c3ccccc3-c3ccccc32)CC1)c1cccnc1 | -2.47%
15 | CC(C)C(=O)NC(=S)Nc1ccccc1N1CCN(C(=O)c2ccc(Cl)cc2)CC1 | -3.55%
16 | CCOc1cc(C2Nc3ccccc3C(=O)N2c2ccccc2)c(Br)cc1OCC(=O)O (stereo not drawn) | -53.8%
17 | C/C=C(\C)CN1CCN(c2cc(C)ccc2C)CC1 | 6.08%
18 | CCCN(CCC)c1nc(-c2ccccn2)nc2ccccc12 | -74.4%
19 | CCOc1ccc(CN2CCN(C/C=C/c3ccc(OC)cc3)CC2CCO)cc1 (stereo not drawn) | -88.7%
20 | Cc1cccc(-n2nnc(C(=O)NCc3ccco3)c2N)c1 | -10.2%
21 | Cn1c(=O)c2c(SCc3cccnc3)nc(CC(C)(C)C)nc2n(C)c1=O | -59.6%
22 | Cc1ccc(C)c(NS(=O)(=O)c2ccc(NC(=O)CSc3ccc(Cl)cc3)cc2)c1 | 17.8%
23 | O/N=C/c1ccnc(SCc2ccccc2)n1 | -12.1%

Row | SMILES | hERG current change (%, negative = inhibition) at 10uM
24 | Cc1onc(-c2ccccc2)c1C(=O)Nc1sc2c(c1C#N)CCC2 | 1.63%
25 | CN1CCc2c(C#N)c(N3CCCCC3)nc(N3CCOCC3)c2C1 | -24.8%
26 | COc1ccc(CC(=O)Nc2c(C(=O)N3CCN(c4ccccc4OC)CC3)oc3ccccc23)cc1OC | -24.4%
27 | CCNC(=S)N1CCN(CCN2C(=O)c3cccc4cccc(c34)C2=O)CC1 | 0.247%
28 | COc1cc(/C=C/CN2CCN(Cc3ccc(C)o3)C(CCO)C2)ccc1O (stereo not drawn) | -6.62%
29 | Cc1cnc(C(=O)OCC(=O)N2CCN(C(=O)c3ccco3)CC2)cn1 | -8.85%
30 | Cc1ccc(S(=O)(=O)N(CC(=O)NCC2CCCO2)Cc2ccc(F)cc2)cc1 (stereo not drawn) | -10.6%
31 | COc1ccccc1NS(=O)(=O)c1cc(C)ccc1C | 4.55%
32 | CCc1nn(CCCC(=O)N2CCC(C)CC2)c(=O)c2cc3occc3n12 | -2.71%
33 | CC(C)CCn1c(=O)c2ccccc2n2c(CCC(=O)NC3CCN(Cc4ccccc4)CC3)nnc12 | -49.6%
34 | O=C(COC(=O)c1cc([N+](=O)[O-])ccc1N1CCOCC1)NCc1ccc(F)cc1 | -53.7%
35 | COc1ccc(NC(=S)N(CCCN2CCCCC2)Cc2cccs2)cc1 | -61%
36 | Cc1ccc(S(=O)(=O)NCC(=O)OCC(=O)Nc2cccc(S(=O)(=O)NC3=NCCCCC3)c2)cc1C | -1.1%
37 | NC(N)=NCCCC(NC(=O)c1ccccc1)C(=O)Nc1ccc2ccccc2c1 (stereo not drawn) | 12.5%
38 | CC1CC(C)CN(C(=O)CCC(=O)Nc2nnc(C3CCCCC3)s2)C1 (stereo not drawn) | 14.2%
39 | O=C(CCc1ccccc1)NCCCN1CCOCC1 | 12.3%
40 | COc1ccc(-c2cc3ccccc3n2CC(O)CN2CCOCC2)cc1 (stereo not drawn) | -13.5%
41 | CCOc1ccc(N2CC(C(=O)Nc3ccccc3C(=O)NC3CC3)CC2=O)cc1 (stereo not drawn) | -76.7%
42 | CCOC(=O)C1C(=O)C=C(c2ccc(NS(C)(=O)=O)cc2)CC1c1ccco1 (stereo not drawn) | -80.3%
43 | CCOC(=O)N1CCN(C(=O)c2cccn3c(=O)c4sccc4nc23)CC1 | -35.9%
44 | O=C(Nc1ccc(Cl)c(C(F)(F)F)c1)NC1CC2CCCC(C1)N2Cc1ccccc1 (stereo not drawn) | -71%
45 | CCOC(=O)[C@@H]1[C@H]2COc3ccccc3[C@@H]2N2C(=O)N(c3ccccc3)C(=O)[C@@]12C | 11.4%
46 | COC(=O)c1ccccc1NC(=S)N(Cc1ccc2c(c1)OCO2)Cc1cc2ccc(C)cc2[nH]c1=O | 15.1%

Row | SMILES | hERG current change (%, negative = inhibition) at 10uM
47 | CCN(CC)CCCn1c2c(c(SCC(=O)Nc3nccs3)nc1=O)CCC2 | -32%
48 | CCOC(=O)c1c(S(=O)(=O)NCC(C)c2ccccc2)c(C)n(C)c1C (stereo not drawn) | -17.8%
49 | COc1ccccc1N1CCN(C(=O)c2cc3c(=O)n4ccccc4nc3s2)CC1.Cl | -53.2%
50 | O=C(c1ccc(F)cc1)N1CCCCC(Sc2nnc3ccccn23)C1=O (stereo not drawn) | -59.9%
51 | CCOP(=O)(c1ccccc1)C1(O)CCCCC1 (stereo not drawn) | -1.86%
52 | Cc1cc(=O)oc2c(C(=O)/C=C\c3cccs3)c(O)ccc12 | 11.1%
53 | CCCN(CCC)CCN1C(=O)C2C(C(=O)Nc3ccc(C)cc3)C3C=CC2(O3)C1C(=O)NC1CCCCC1 (stereo not drawn) | -30.2%
54 | Cc1nn(Cc2ccccc2)c(C)c1C(=O)N1CCN(CC(=O)Nc2ccc(F)cc2)CC1 | -62.6%
55 | COc1ccc(NS(=O)(=O)c2cc(NC(=O)c3ccc(=O)[nH]n3)ccc2N2CCOCC2)cc1 | -23.2%
56 | CCN(Cc1nc2ccccc2c(=O)[nH]1)Cc1cc(=O)oc2cc(C)c(C)cc12 | -41.4%
57 | O=C(CNC(=O)c1ccccc1)OCc1nnc(-c2ccc(Cl)cc2)o1 | -10.4%
58 | Cc1ccc2sc(N(CCCN(C)C)C(=O)c3nc4ccccc4s3)nc2c1C.Cl | 3.59%
59 | CC(=O)Nc1sc2c(c1C(=O)N1CCOCC1)CCCCC2 | 17.9%
60 | Cc1cc(C)n2nc(CC(=O)NC3CCCCCCC3)nc2n1 | -70.9%
61 | O=C(Nc1nnc(-c2ccco2)o1)c1ccc(Cl)s1 | 8.23%
62 | O=C(CS(=O)(=O)c1c[nH]c2ccccc12)Nc1ccc(F)cc1 | -21.8%
63 | CCCn1c(SCC(=O)N2CCN(c3ccc(OC)cc3)CC2)nc2c1c(=O)n(C)c(=O)n2C | -36%
64 | O=C(NCCN1CCN(c2ccccc2)CC1)Nc1ccccc1Cl | -43.3%
65 | CCN(CC)CCc1nc(-c2ccccc2)no1.O=C(O)CC(O)(CC(=O)O)C(=O)O | -10.6%
66 | CCc1cc2c(N3CCN(C)CC3)ncnc2s1.Cl | -29%
67 | CCN1/C(=C/C=C/C=C/c2sc3ccccc3[n+]2CC)Sc2ccccc21.[I-] | -78.9%
68 | CCOC(=O)C1=C(C)N(CC)C(=S)NC1c1ccc(Cl)cc1 (stereo not drawn) | -9.13%
69 | Cc1ccc(C(=O)N2CCCCC2)cc1S(=O)(=O)N1CCCC1 | 5.55%

Row | SMILES | hERG current change (%, negative = inhibition) at 10uM
70 | O=C(CN1CCOCC1)N/N=C/c1ccccc1 | -14.4%
71 | O=C(CSc1ncccn1)Nc1ncc(C(F)(F)F)cc1Cl | 47.2%
72 | Cc1c(NC(=O)COC(=O)C2(c3ccccc3F)CCCC2)c(=O)n(-c2ccccc2)n1C | -1.01%
73 | C[C@]12CC[C@@H]3c4ccc(O)cc4C(=O)C[C@H]3[C@@H]1CC[C@@H]2O | -52.7%
74 | Cc1nn(-c2ccc(Cl)cc2Cl)c(=O)c2ccccc12 | -11.3%
75 | CC(C)C[C@@H](CSc1ccc(Br)cc1)N1CCN(C)CCC1=O | -64.7%
76 | O=C(NCC1CCN(c2ccc(S(=O)(=O)N3CCOCC3)cc2)CC1)c1ccc(Cl)cc1 | -57.2%
77 | CCCOC(=O)c1ccc(NC(=O)Oc2ccccc2)cc1 | 3.21%
78 | CNS(=O)(=O)c1ccc(OC)c(-c2nnc3c4ccccc4c(C)nn23)c1.Cl | 7.8%
79 | CCOC(=O)N1CCC(N2Cc3cccc(C(=O)N4CCN(c5cccc(C)c5C)CC4)c3C2=O)CC1 | -36.7%
80 | CC1CCCCN1CCNC(=O)CCc1nnc2n(Cc3ccccc3)c(=O)c3ccccc3n12 (stereo not drawn) | -51.6%
81 | O=C(NC(=S)NCc1ccccc1)c1ccc(Br)o1 | -7.42%
82 | CCOc1ccc(C(=O)Nc2ccc(S(=O)(=O)Nc3cc(C)on3)cc2)cc1 | -9.73%
83 | O=C(NN=C(c1ccccc1)c1ccccc1)C(CCl)C1CCCCC1 (stereo not drawn) | -2.74%
84 | CCOC(=O)C1CCN(S(=O)(=O)Cc2ccccc2)CC1 | -8.61%
85 | CCOc1cc(N2CCOCC2)c(OCC)cc1NC(=O)CSc1n[nH]c(N)n1 | 38.2%
86 | COC(=O)C1=NNC2(c3ccc(C)cc3)C(=O)N(c3ccc(C)cc3)C(=O)C12 (stereo not drawn) | 16.5%
87 | O=C(CCCn1c(SCc2cc(=O)n3cc(Cl)ccc3n2)nc2ccccc2c1=O)NCC1CCCO1 (stereo not drawn) | -53.7%
88 | COc1ccc(S(=O)(=O)Cc2ccc(C(=O)O)o2)cc1 | 21.8%
89 | CC(C)C[C@@H](CSc1ccccc1)N1CCN(CC(C)C)CCC1=O | -75%
90 | CCCCOc1ccc(-c2nnc(N)s2)cc1 | 2.84%

Source: publication PMC4336329 (PLoS ONE, 2015)
